Calls of active or inactive are those of the source. Rule for the calls: active = hit-call score of the fitted dose curve at least 0.9, where 1 is the maximum; inactive = score below 0.9.
Assay: ATG_M_06_CIS: Attagene CIS-FACTORIAL HepG2 Assay for M06 Transcription Factor (Internal Marker) (AID 2282950)
Settings: HepG2 Attagene CIS-FACTORIAL M06 internal marker reporter; actives raise or lower the signal
Description: ATG_CIS is a cell-based, multiplexed-readout assay that uses HepG2, a human liver cell line, with measurements taken at 24 hours after chemical dosing in a 24-well plate.ATG_M_06_CIS is one of 52 assay component(s) measured or calculated from the ATG_CIS assay. It is designed to make measurements of mRNA induction, a form of inducible reporter, as detected with fluorescence intensity signals by Reverse transcription polymerase chain reaction (RT-PCR) and Capillary electrophoresis technology.Data from the assay component ATG_M_06_CIS was analyzed into 1 assay endpoint. This assay endpoint, ATG_M_06_CIS, was analyzed with bidirectional fitting relative to DMSO as the negative control and baseline of activity. Using a type of inducible reporter, measures of mRNA for gain or loss-of-signal activity can be used to understand the background control at the transcription factor-level as they relate to the gene . Furthermore, this assay endpoint can be referred to as a secondary readout, because this assay has produced multiple assay endpoints where this one serves a background control function. To generalize the intended target to other relatable targets, this assay endpoint is annotated to the background measurement intended target family, where the subfamily is internal marker.
Human liver HepG2 cells are transiently transfected with multiple reporter transcription units (MRTUs) in 6-well plates using FuGene 6 reagent (Roche; 3 ml FuGene/1 mg DNA). The MRTU constructs are regulated by a cis-regulating element (promoter). […] A major difference between the CIS and TRANS system is that in CIS activities of endogenous TFs are measured, whereas the TRANS assay evaluates changes in activities of exogenous, chimeric NR-Gal4 proteins. […] At the end of 24 hour incubation, total RNA was isolated using TriZol reagent (Invitrogen). The isolated RNA is then reverse-transcribed using oligo(dT) primer and Mo-MLV reverse transcriptase (Invitrogen) with DNAse I (Ambion) treatment for 30 min. The one-tenth of the produced cDNA was amplified by PCR using Taq DNA polymerase (Invitrogen) and two reporter sequence-specific primers. The PCR products were fluorescently labeled by primer extension with 6-arboxyfluorescein (6-FAM) 5'-labeled reporter sequence-specific primer (2 min at 95 C, 20 s at 68 C and 10 min at 72 C) and these products were digested with 5U of HpaI (New England Biolabs) for 2h at 37 C. The fragments were purified using Qiaquick PCR columns (Qiagen), analyzed on an ABI 3130xL genetic analyzer (Applied Biosystems) with peak positions identified by using a set of X-rhodamine (ROX)-labeled MapMarker1000 molecular weight standards (BioVentures). The raw capillary electrophoresis data was processed using Attagraph software (Attagene).

SMILES	outcome
CCCSP(=S)(OCC)Oc1ccc(SC)cc1 (stereo not given)	inactive
O=c1nc(O)n(Cl)c(=O)n1Cl	inactive
O=NN1CCCCCC1	inactive
CC(C)(C)c1ccc(CCOc2ncnc3ccccc23)cc1	inactive
BrCCCCBr	inactive
CC(C)O.CC(C)O.OCCN(CCO)CCO.OCCN(CCO)CCO.[Ti]	inactive
O=S(=O)(C(Cl)(Cl)Cl)C(Cl)(Cl)Cl	inactive
c1ccc2sc(SNC3CCCCC3)nc2c1	inactive
OC(Cc1ccccc1Cl)(Cn1[nH]cnc1=S)C1(Cl)CC1 (stereo not given)	inactive
Cc1cccc(OP(=O)(Oc2cccc(C)c2)Oc2cccc(C)c2)c1	inactive
CCCCCCCCCCCCBr	inactive
N#CCCC(Br)(C#N)CBr (stereo not given)	inactive
Oc1cc(Cl)c(Cl)cc1Cl	inactive
CCN(CCO)CCO	inactive
Nc1c(Oc2ccccc2)cc(O)c2c1C(=O)c1ccccc1C2=O	inactive
OC(c1ccc(Cl)cc1)(c1ccc(Cl)cc1)c1cccnc1	inactive
COc1ccc([N+](=O)[O-])cc1O	inactive
N#Cc1ccncc1	inactive
N#Cc1cccnc1	inactive
Nc1ccc(-c2ccccc2)cc1	inactive

SMILES	outcome
CC1(C)[C@H](/C=C2\CCSC2=O)[C@@H]1C(=O)OCc1coc(Cc2ccccc2)c1	inactive
CNC(=O)CSP(=O)(OC)OC	inactive
O=C(O)C1(c2ccc3c(c2)OC[C@H](Cc2ccc(-c4ccccc4)cc2)[C@H]3O)CCCC1	inactive
Clc1ccc(C(Cl)(Cl)Cl)cn1	inactive
Nc1ncn[nH]1	inactive
CCOP(=S)(OCC)SCS(=O)(=O)C(C)(C)C	inactive
O=c1oc2ccccc2c(O)c1C(CC(O)c1ccc(-c2ccc(Br)cc2)cc1)c1ccccc1 (stereo not given)	inactive
CCOc1cc(C=O)ccc1O	inactive
CN(C)CCN(C)C	inactive
Cc1c([N+](=O)[O-])c(C)c([N+](=O)[O-])c(C(C)(C)C)c1[N+](=O)[O-]	inactive
CCOP(=O)(OCC)SCCSCC	inactive
Nc1ccc(N)cc1	inactive
C=CC(=O)OCC(COC(=O)C=C)(COC(=O)C=C)COC(=O)C=C	inactive
N#CS	inactive
CC1(C)COP(Oc2ccccc2)OC1	inactive
OC(Cc1ccccc1Cl)(Cn1cncn1)C1(Cl)CC1 (stereo not given)	inactive
CCCCS(=O)(=O)Cl	inactive
CCOC(=O)C(SP(=S)(OC)OC)c1ccccc1 (stereo not given)	inactive
O=C(NC(=O)c1c(F)cccc1F)Nc1cc(Cl)c(Oc2ncc(C(F)(F)F)cc2Cl)c(Cl)c1	inactive
COc1ccc(N)cc1	inactive

— PubChem BioAssay (EPA / NIEHS)
